# Measured values reported in the supplement of paper PMC10105736.
# Unmarked numbers belong to inactive results.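 How the source made its calls: active = MAPPIT score above the 99th percentile of random reference set scores in the same batch; inactive = at or below it.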
# Assays:
# Experiment in all cases: MAPPIT interaction score (arbitrary units); higher = stronger binary interaction signal, active = hit call of the paper
# CG10510 = conditions: MAPPIT configuration: N-N; pair source set: Finley_Y2H
# CG31111 = conditions: MAPPIT configuration: N-N; pair source set: DPIM
# CkIIbeta = target: CkIIbeta
# Pkc98E = conditions: MAPPIT configuration: N-N; pair source set: Finley_Y2H
# CG10918 = conditions: MAPPIT configuration: N-N; pair source set: Finley_Y2H
# CG11149 = conditions: pair source set: RRS
# CG14323 = conditions: MAPPIT configuration: N-N; pair source set: RRS
# CG34268 = conditions: MAPPIT configuration: N-N; pair source set: RRS
# CG10483 = conditions: MAPPIT configuration: N-N; pair source set: DPIM
# CG4847 = conditions: MAPPIT configuration: N-N; pair source set: DPIM
# twin = conditions: MAPPIT configuration: N-N; pair source set: DPIM
# CG10841 = conditions: MAPPIT configuration: N-N; pair source set: screen_2
# 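Further: HEK293T cells with Epo stimulation, STAT-responsive firefly luciferase reporter, fold induction versus unstimulated cells divided by the larger fold induction of two negative controls lacking either bait or prey.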
binder,measurement,setting,value
CkIIalpha (protein) MTLPSAARVYTDVNAHKPDEYWDYENYVVDWGNQDDYQLVRKLGRGKYSEVFEAINITTTEKCVVKILKPVKKKKIKREIKILENLRGGTNIITLLAVVKDPVSRTPALIFEHVNNTDFKQLYQTLTDYEIRYYLFELLKALDYCHSMGIMHRDVKPHNVMIDHENRKLRLIDWGLAEFYHPGQEYNVRVASRYFKGPELLVDYQMYDYSLDMWSLGCMLASMIFRKEPFFHGHDNYDQLVRIAKVLGTEELYAYLDKYNIDLDPRFHDILQRHSRKRWERFVHSDNQHLVSPEALDFLDKLLRYDHVDRLTAREAMAHPYFLPIVNGQMNPNNQQ,MAPPIT interaction score,CG10510,0.0158
same,MAPPIT interaction score,CG31111,0.429
same,MAPPIT interaction score,"CkIIbeta; MAPPIT configuration: N-C, pair source set: Lit-BM-16",3.22
same,MAPPIT interaction score,"CkIIbeta; MAPPIT configuration: N-N, pair source set: Lit-BM-16",4.3 (active)
same,MAPPIT interaction score,"CkIIbeta; MAPPIT configuration: N-N, pair source set: screen_1",4.3 (active)
same,MAPPIT interaction score,Pkc98E,0.257
Fer2LCH (protein) MKFFVALALFACLGSLALAKDDEYCQNTVITACSTSAFSANSICNARFAGIDHIEPEIQSYINANLAKSYDYLLLATHFNSYQKNRPGFQKLYQGLSDRSFEDSIALIKQVTRRGGIVDFNTRHESSGSVSTKRGTLEVDELHSLALALDTEKQLATGATHVHSRATHATDAERDPELAHYFEENFLGKQAESVRKLSGYANDLAKLMKVPDPSLSVYLFDEYLQKQ,MAPPIT interaction score,CG10918,0.0432
wuho (protein) MCTTISFAEPEIVLGHGRRVLFVNPDDLQIFKEIELPPDLGLKGHTSQSQESCTAAAAASTATAASGQAPGGKEQQLANQPEEGGTSASASGLGCATSTSVQNVAYSPDGQLLAVTTSGKQKALLLYRSRPENARLLSARPLARASSALRFCSDSSSILVTDKTGDCYQYDCVEVEAPPRLLLGHLSVVYDILWSEDQQHIITCDRDDKIRVTNYPATFDIHSYCLGHREFVSGLALLTEQHIASASGDKTLRVWNYIQGKELLQHELPAPAVRLLVRQLEPEKVFQAAVLFYEHVDALGLYRLERSSDDTWSVTATQLVCAEAGSWSISNFTLTSDRIYITGAENERLSLRVYDIATGQPASSGVPEGWLKMVLDGLGANEEGAPPFIPEDLSVWFKKRFDNVSDYLERKKRRIEEQQQQKCG,MAPPIT interaction score,CG11149; MAPPIT configuration: N-C,0.206
same,MAPPIT interaction score,CG11149; MAPPIT configuration: N-N,-0.175
same,MAPPIT interaction score,CG14323,0.00913
same,MAPPIT interaction score,CG34268,0.0545
CG1785 (protein) MTAVEPATKKKRISKKNKSAWRKTDIQDVEQFLEDQRQEERVGTFADKQDEDLFVVDSSLPKTKATVLSVKQKRKLNAKKPMRSYQALENTSKVQDPIAKRNHVRQKKNGRNIELEVCNPTKPRHRQANSDRAQYYVKLEQRLADKKNKKLDVEKDIWQEVDFRDEIPGLKDEKGWISRELALHTAGNIGKKVVKTHASLHHKTTKAKKFELPHPGMSYNPAPEDHQALIDQVVEREEGIIKKEQHLKRVTTSMFSKVTPEERDRRRLNEMSQGMDEEEGSELDEDVQTNGKKKEDDDEKPYHTINAPVENKKKSKQARRNELKQKELARQTELKRKLKQQTADLIRIKSIRHELDDEEEDLNDLKKRRKQRAEKAKFEPKRLGRHKFEEPDLDVNLPEDIAGNLRNVKTESSLLKDRFHTLQRNNMLPTTKLVSRKKSKVKRFERNSHKEPGVSYNDLKERRRAAAAAAKATANIKI,MAPPIT interaction score,CG10483,0.068
same,MAPPIT interaction score,CG4847,0.0294
same,MAPPIT interaction score,twin,-0.15
mxt (protein) MAHTHLGRAVKNIEAPRPLKTQSRSSLKNSYLVIEELIQLIDNVTVGLQSCNTTPESITLLLHNLRVHGPQLEAVSKDTLDRAFVVFRNASQDERLNITTRLKLLELIELRAKSWDNDDTIAYYKSKQQISNVELPSEYQYDAGVQPGAFSTSPTFGVSGGVGGVNDGAAAAAAAVFNAASAAAAAQAAAIAAVGTSNQQHMLLPPGEVIRNSGKFPKPTKIPGKTYCKDEVVIRNADSGKVMGIKGRRVHMIEELSETIISFQRVNPGAKERLVQITGPAEDKINYAKQLMEDTIRRNASPVRLEPAPAVGGSCSSLNSSNSDDAIVQPRTPTGSSLANRLSFNSAQNFMTATAAAQQISQQMHHQTHHLQHQQQQQVAAVAAAAAAAAHAQATAAAGKVLRPNQQLLMHSYSTNDASVGEYKFTVNVGQHLIKITGDCCELVRVAKLVLDDYFSSSEFLASIEAGAAFDGTSLVTTPSTPLPGAGPPQFWLPGTDSGIGLNCVVSSSANNNGEGDDEVFAEPSNGGSSTSNQNGLARSRRSHFSRKESTPETKGAREKGDLDDLAGTNSLKSNASRVSYDIEHLLYYSMSPHSWTLPTDWQKMQETAPSILRNKDLQDESQRFDGDKYLASIKTAAKRDIVAADEVETLDE,MAPPIT interaction score,CG10841,0.671
